# Test results taken from paper doi:10.1101/2025.02.07.636106.
# What was measured:
# [1] = molecular target: Large ribosomal subunit protein eL36 (UniProt Q9Y3U8); experiment: cross-linking mass spectrometry
# Obscurin = Obscurin (UniProt Q5VST9); experiment: cross-linking mass spectrometry
# [2] = molecular target: Inositol 1,4,5-trisphosphate-gated calcium channel ITPR2 (UniProt Q14571); experiment: cross-link between two proteins; cross-linking mass spectrometry
# [3] = molecular target: Nucleolar and coiled-body phosphoprotein 1 (UniProt Q14978); experiment: as above
# [4] = molecular target: Putative ribosomal protein eS10-like (UniProt Q9NQ39); experiment: as above
# [5] = molecular target: Ragulator complex protein LAMTOR3 (UniProt Q9UHA4); experiment: as above
# [6] = molecular target: Synaptonemal complex protein 2-like (UniProt Q5T4T6); experiment: as above
# [7] = molecular target: V-type proton ATPase subunit D (UniProt Q9Y5K8); experiment: as above
# [8] = molecular target: Zinc finger protein 28 homolog (UniProt Q8NHY6); experiment: as above
# Zinc finger protein 786 = molecular target: T1, Zinc finger protein 786 (UniProt Q8N393); experiment: as above
# T1 sequence: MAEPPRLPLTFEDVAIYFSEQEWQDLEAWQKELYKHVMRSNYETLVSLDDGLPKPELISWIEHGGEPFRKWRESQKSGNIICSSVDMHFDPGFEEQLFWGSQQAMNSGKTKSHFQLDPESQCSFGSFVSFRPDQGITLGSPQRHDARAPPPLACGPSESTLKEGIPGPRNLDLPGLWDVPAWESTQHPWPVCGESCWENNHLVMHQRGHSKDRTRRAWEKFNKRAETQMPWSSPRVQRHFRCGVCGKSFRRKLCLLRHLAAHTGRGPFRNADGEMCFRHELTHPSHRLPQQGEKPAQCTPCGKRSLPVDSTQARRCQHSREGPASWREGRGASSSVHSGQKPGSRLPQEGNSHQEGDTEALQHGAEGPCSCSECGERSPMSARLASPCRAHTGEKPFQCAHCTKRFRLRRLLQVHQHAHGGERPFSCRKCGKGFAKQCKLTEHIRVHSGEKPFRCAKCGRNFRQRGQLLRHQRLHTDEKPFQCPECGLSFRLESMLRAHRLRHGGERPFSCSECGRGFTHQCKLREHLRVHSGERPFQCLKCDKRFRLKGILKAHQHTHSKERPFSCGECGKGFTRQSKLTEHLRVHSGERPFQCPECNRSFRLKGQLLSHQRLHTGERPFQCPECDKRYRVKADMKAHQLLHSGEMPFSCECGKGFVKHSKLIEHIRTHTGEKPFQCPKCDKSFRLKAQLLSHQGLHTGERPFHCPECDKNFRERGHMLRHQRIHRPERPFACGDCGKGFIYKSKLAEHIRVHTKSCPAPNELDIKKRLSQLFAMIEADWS
# [9] = molecular target: Cullin-associated NEDD8-dissociated protein 1 (UniProt Q86VP6); experiment: co-fractionation; co-fractionation; cross-linking mass spectrometry
# Actin-related protein 2 = Actin-related protein 2 (UniProt P61160); experiment: cross-link between two proteins; co-fractionation; cross-linking mass spectrometry
# [10] = molecular target: Actin-related protein 2/3 complex subunit 1A (UniProt Q92747); experiment: as above
# [11] = molecular target: Actin-related protein 2/3 complex subunit 3 (UniProt O15145); experiment: as above
# [12] = molecular target: Actin-related protein 2/3 complex subunit 4 (UniProt P59998); experiment: as above
# [13] = molecular target: Vacuolar protein sorting-associated protein 35 (UniProt Q96QK1); experiment: as above
# [14] = molecular target: Enhancer of rudimentary homolog (UniProt P84090); experiment: cross-link between two proteins; affinity purification or IP with mass spectrometry; cross-linking mass spectrometry
# Sequence of Histone H1.4, P10412 (P10412 whole entry): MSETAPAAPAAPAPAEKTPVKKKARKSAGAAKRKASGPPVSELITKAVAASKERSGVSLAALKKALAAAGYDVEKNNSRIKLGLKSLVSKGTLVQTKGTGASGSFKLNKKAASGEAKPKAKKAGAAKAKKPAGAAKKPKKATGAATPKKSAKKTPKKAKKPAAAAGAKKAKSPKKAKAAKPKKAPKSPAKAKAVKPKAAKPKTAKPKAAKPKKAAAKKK
# Sequence of V-type proton ATPase subunit D (Q9Y5K8 whole entry): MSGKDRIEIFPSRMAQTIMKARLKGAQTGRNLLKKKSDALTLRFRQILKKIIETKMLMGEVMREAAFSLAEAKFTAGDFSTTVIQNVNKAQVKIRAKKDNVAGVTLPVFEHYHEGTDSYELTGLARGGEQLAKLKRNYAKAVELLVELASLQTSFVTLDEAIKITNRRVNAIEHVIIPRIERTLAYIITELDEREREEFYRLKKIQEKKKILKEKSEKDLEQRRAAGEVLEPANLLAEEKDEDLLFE
# Sequence of Ragulator complex protein LAMTOR1, Q6IAA8 (Q6IAA8 whole entry, one chain of several): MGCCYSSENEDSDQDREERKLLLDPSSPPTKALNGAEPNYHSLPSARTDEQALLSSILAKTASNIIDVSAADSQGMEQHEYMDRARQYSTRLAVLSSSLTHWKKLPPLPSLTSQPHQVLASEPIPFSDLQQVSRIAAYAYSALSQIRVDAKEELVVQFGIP
# Sequence of Cullin-associated NEDD8-dissociated protein 1 (Q86VP6 whole entry): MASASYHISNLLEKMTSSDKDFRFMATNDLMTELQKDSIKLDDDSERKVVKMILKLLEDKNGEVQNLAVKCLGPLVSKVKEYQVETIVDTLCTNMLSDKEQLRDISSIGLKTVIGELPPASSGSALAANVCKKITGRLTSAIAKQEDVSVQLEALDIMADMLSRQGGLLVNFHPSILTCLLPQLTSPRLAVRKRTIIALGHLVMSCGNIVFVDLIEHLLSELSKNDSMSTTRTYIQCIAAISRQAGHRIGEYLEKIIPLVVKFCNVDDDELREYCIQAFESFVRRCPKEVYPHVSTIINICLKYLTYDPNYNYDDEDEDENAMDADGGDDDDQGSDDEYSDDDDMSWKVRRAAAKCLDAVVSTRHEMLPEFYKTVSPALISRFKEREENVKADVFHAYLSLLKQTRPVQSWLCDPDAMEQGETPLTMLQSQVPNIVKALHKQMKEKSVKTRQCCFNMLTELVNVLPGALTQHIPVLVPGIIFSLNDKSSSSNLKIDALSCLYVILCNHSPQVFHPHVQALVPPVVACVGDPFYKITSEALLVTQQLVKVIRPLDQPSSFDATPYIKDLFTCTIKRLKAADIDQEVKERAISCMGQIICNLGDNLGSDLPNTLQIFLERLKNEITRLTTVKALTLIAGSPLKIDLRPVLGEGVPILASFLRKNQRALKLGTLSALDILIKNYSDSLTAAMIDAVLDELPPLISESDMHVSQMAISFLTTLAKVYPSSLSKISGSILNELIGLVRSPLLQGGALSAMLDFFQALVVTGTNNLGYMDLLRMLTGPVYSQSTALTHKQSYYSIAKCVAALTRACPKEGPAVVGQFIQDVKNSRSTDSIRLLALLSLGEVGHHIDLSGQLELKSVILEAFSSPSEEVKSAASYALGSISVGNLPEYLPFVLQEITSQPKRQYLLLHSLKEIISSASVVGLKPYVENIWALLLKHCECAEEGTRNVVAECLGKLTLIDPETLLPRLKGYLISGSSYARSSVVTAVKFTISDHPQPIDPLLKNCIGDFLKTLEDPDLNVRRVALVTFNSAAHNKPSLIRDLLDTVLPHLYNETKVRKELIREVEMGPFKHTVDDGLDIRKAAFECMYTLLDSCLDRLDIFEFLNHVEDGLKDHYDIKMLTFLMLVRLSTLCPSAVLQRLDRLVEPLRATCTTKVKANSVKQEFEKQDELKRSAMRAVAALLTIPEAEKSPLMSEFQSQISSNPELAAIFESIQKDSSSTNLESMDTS
# Sequence of Ragulator complex protein LAMTOR3 (Q9UHA4 whole entry, one chain of several): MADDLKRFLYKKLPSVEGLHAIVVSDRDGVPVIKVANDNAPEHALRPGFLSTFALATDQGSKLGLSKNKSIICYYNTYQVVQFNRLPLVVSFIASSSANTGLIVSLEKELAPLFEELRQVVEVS
# Sequence of Cullin-1, Q13616 (Q13616 whole entry): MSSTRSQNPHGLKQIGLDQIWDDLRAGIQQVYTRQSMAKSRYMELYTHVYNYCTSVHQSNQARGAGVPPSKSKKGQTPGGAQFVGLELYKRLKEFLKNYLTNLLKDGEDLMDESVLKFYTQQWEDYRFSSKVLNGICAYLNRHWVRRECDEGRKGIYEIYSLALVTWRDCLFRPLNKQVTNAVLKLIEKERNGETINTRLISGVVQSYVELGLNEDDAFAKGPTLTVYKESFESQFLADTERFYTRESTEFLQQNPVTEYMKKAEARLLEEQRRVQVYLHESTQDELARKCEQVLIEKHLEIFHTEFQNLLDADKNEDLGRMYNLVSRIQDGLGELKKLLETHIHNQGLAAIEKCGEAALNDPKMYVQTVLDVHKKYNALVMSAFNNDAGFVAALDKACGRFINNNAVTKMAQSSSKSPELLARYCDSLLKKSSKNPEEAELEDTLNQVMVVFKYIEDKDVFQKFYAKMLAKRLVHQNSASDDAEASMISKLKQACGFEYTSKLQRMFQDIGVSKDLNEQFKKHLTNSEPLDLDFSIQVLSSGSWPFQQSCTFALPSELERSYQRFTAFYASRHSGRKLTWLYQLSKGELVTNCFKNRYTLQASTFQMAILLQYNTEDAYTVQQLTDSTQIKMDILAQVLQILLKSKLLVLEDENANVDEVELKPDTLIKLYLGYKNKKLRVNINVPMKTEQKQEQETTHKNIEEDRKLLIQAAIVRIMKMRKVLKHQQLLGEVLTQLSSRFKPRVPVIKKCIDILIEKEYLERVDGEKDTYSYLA
# Sequence of V-type proton ATPase catalytic subunit A, P38606 (P38606 whole entry): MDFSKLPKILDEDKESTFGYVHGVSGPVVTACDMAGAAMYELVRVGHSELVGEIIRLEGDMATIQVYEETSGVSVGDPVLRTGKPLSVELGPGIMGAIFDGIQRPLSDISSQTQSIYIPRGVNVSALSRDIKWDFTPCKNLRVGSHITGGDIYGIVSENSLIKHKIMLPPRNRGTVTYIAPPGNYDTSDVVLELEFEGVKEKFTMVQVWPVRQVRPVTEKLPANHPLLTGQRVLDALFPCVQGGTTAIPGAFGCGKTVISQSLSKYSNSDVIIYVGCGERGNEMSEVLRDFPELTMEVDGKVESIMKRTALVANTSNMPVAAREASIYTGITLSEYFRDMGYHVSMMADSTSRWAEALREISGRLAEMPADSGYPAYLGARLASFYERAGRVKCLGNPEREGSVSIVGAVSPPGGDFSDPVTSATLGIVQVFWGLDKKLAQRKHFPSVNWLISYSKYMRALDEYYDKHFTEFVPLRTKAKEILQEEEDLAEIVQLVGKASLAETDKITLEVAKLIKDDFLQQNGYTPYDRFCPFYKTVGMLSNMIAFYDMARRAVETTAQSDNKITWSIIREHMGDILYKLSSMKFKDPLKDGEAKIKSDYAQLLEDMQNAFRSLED
substance,measurement,setting,value
"Small ribosomal subunit protein uS17, P62280",listed as a hit,[1],yes
"Large ribosomal subunit protein eL8, P62424",listed as a hit,Obscurin,yes
"Large ribosomal subunit protein uL29, P42766",listed as a hit,[2],yes
"Small ribosomal subunit protein eS7, P62081",listed as a hit,[3],yes
"Small ribosomal subunit protein eS10, P46783",listed as a hit,[4],yes
"Ragulator complex protein LAMTOR1, Q6IAA8",listed as a hit,[5],yes
"Large ribosomal subunit protein uL5, P62913",listed as a hit,[6],yes
"V-type proton ATPase catalytic subunit A, P38606",listed as a hit,[7],yes
"Large ribosomal subunit protein uL1, P62906",listed as a hit,[8],yes
"Histone H1.4, P10412",listed as a hit,Zinc finger protein 786,yes
"Cullin-1, Q13616",listed as a hit,[9],yes
"Actin-related protein 2/3 complex subunit 5, O15511",listed as a hit,Actin-related protein 2,yes
"Actin-related protein 3, P61158",listed as a hit,[10],yes
"Actin-related protein 2/3 complex subunit 2, O15144",listed as a hit,[11],yes
same,listed as a hit,[12],yes
"Vacuolar protein sorting-associated protein 26A, O75436",listed as a hit,[13],yes
"DNA-directed RNA polymerase II subunit RPB1, P24928",listed as a hit,[14],yes
